HSF-1 act: increases HSF-1 driven luciferase reporter signal | NIH3T3-HGL HSF-1 luciferase reporter, MG132, 8 h; 100% = twice DMSO control signal | activation, % at 9 µM | 1.7% of 300,000 active | AID 504408;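 active means mean replicate activation of at least 50% with a set share of replicates each reaching 50%; inconclusive means only one of those two conditions met; inactive means mean below 50% and too few replicates reaching it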;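 further: 0% = median of the neutral control wells and 100% = twice that signal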
Wnt bcat act: activates Wnt/beta-catenin signaling in a reporter cell assay; activator, plate reader; activation, % at 9.35 µM; 1.2% of 300,000 active; AID 743398; in the data active means activation above about 30%, passing the limit was not always enough; inconclusive means no clear call, values can overlap the other calls;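 further: 0% = neutral control wells and 100% = positive control wells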
MITF TRPM1 HTS: activators of MITF-driven TRPM1 promoter activity in SK-MEL-5 cells; SK-MEL-5 TRPM1-promoter luciferase, 24 h; % of positive control, neutral wells = 0; activation, % at 12.5 µM; 0.75% of 300,000 active; AID 588334;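 active means mean activation of at least 80% with every replicate also reaching 80%; inconclusive means mean reaches 80% but some replicate falls short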;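 further: 0% = neutral control wells and 100% = parthenolide positive control wells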
SMARCA2 act: activators of SMARCA2 function. 1% of 370,000 active. activation, % at 9.1 µM. MG213 cells, MMTV-luciferase reporter, dexamethasone, overnight. AID 652017; in the data active means activation above about 7.8%;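 further: 0% = vehicle wells and 100% = reference activator wells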
HSF1 inhib: HSF1 inhibition | NIH3T3-HGL HSE-luciferase, MG132-induced, luminescence 8 h; hits give low values | activity change, negative = inhibition, % at 7.5 µM (by protocol) | 0.77% of 300,000 active | AID 2098;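 active means more than half of replicate wells show activity change below -50%, luminescence cut by over half; inconclusive means some wells, but at most half, below -50%; inactive means no replicate well below -50%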;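 further: luciferase reports HSF-1 transcriptional activity via heat shock element; 0% = median of DMSO wells and -100% = zero luminescence signal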
esBAF inh: blocks esBAF chromatin remodeling in mouse ES cells | Bmi1-luciferase knock-in reporter, 24 h; 100% = twice the neutral-well signal | reporter increase, % at 12.5 µM | 2% of 350,000 active; in the data active means activation above about 40%; inconclusive means no clear call, values can overlap the other calls;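 further: 0% = median of the plate's neutral control wells and 100% = double that signal; a rise in the Bmi1 reporter signal indicates esBAF inhibition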
Numbers without * were called inactive; ? = inconclusive; / = no result given. An excerpt weighted towards active compounds, which were near 4.3% of everything screened.

SMILES	HSF-1 act	Wnt bcat act	MITF TRPM1 HTS	SMARCA2 act	HSF1 inhib	esBAF inh
O=C(Nc1cccc(-c2nc3ccccc3[nH]2)c1)c1cccc(NC(=O)c2ccco2)c1	-14.9	/	-86.9	7.4	-13.2	31.8
Cc1ccc(NC(=O)c2sc3ncn(CC(=O)N4CCOCC4)c(=O)c3c2C)c(Br)c1	78.4*	1.4	?	3.4	35.7	15.8
C[C@@H]1CN([C@H](C)CO)C(=O)c2cc(NC(=O)Cc3ccccc3)ccc2O[C@@H](C)CCCCO[C@@H]1CN(C)S(=O)(=O)c1cccs1	/	/	/	/	/	-2.8
O=C(O)CSc1cccc[n+]1[O-]	10.0	/	/	-3.9	0.3	-2.8
O=C(C[C@H]1CC[C@@H]2[C@H](COC[C@@H](O)CN2S(=O)(=O)c2cccc(Cl)c2)O1)Nc1ccccc1	/	/	/	/	/	2.4
CCCc1ccc(-c2csc(NC(=O)C3=COCCO3)n2)cc1	/	20.4	68.3	-2.8	/	64.6*
O=C(OCC(=O)N1CCCCC1)c1cccs1	/	5.1	83.5*	-0.1	/	47.7*
CC(C)C#Cc1ccc([C@H]2[C@@H](C#N)N(C(=O)c3cccc(F)c3)[C@@H]2CO)cc1	/	/	/	/	/	18.6
Cc1ccc(-n2cc(CN3CCNC(=O)CC3)c(-c3cccc(C)c3)n2)cc1	/	/	19.8	1.5	/	9.0
Cc1ccc(S(=O)(=O)c2c(C(=O)c3ccccc3)cnc3cc4c(cc23)OCCO4)cc1	-74.4	0.6	9.9	-2.8	-66.4*	/
COc1ccc(/C(N)=N/OC(=O)CSc2ccccc2)cc1OC	61.5*	44.6*	55.0	2.5	58.7	?
O=C(Nc1cccc(-c2ccc(N3CCOCC3)nn2)c1)c1ccccc1	35.7	24.8	?	7.7	21.5	34.5
Cc1ccc(C(=O)Nc2cc3c(cc2Cl)OCCCO3)cc1	28.6	/	71.5	2.9	13.3	68.7*
O=C(C[C@@H]1C[C@H]2c3cc(NC(=O)c4ccc5c(c4)OCO5)ccc3O[C@H]2[C@H](CO)O1)NCc1ccc(Oc2ccccc2)cc1	/	/	/	/	/	8.1
Cc1cc2ccccn2c1C(=O)c1ccc(Cl)cc1	-2.9	/	22.5	3.1	17.0	4.7
COc1ccccc1OCCC(=O)N1CCN(c2ccccc2OC)CC1	-14.3	3.0	1.3	-3.4	3.2	/
O=C(Nc1ccc(C(F)(F)F)cc1)c1ccc2ncsc2c1	26.0	11.9	/	5.6	6.5	58.5*
O=C(OCC(=O)N1CCc2ccccc2C1)c1cccs1	80.1*	0.2	15.9	0.3	55.0	/
Cc1sc(NC(=S)NC(=O)c2ccco2)c(C(N)=O)c1C	/	24.5	35.9	-0.7	/	48.6*
O=[N+]([O-])c1cccnc1NCCNc1ncc(C(F)(F)F)cc1Cl	84.7*	/	101.3*	6.3	61.8	47.8*
CCN1CCc2c(sc(NC(=O)C3COc4ccccc4O3)c2C(N)=O)C1 (centres undefined)	-0.3	11.7	86.3*	5.5	-9.5	25.9
Cc1noc(C)c1S(=O)(=O)N(C)C[C@@H]1OCCCC[C@@H](C)Oc2ccc(NC(=O)Cc3ccccc3)cc2C(=O)N([C@@H](C)CO)C[C@H]1C	/	/	/	/	/	7.0
C[C@H](CO)N1C[C@H](C)[C@@H](CN(C)C(=O)C2CCC2)Oc2ncc(C3=CCCC3)cc2C1=O	/	/	/	/	/	-3.2
C[C@H](CO)N1C[C@H](C)[C@@H](CN(C)Cc2ccc(Cl)c(Cl)c2)Oc2ccc(N(C)C)cc2CC1=O	/	/	/	/	/	0.8
O=C(Cc1ccccn1)NCC[C@@H]1CC[C@H](NS(=O)(=O)c2ccc(Cl)cc2)[C@@H](CO)O1	/	/	/	/	/	4.1
SMILES	HSF-1 act	Wnt bcat act	MITF TRPM1 HTS	SMARCA2 act	HSF1 inhib	esBAF inh
CO[C@H]1CN(C)C(=O)c2cc(NC(=O)Nc3ccccc3F)ccc2OC[C@@H](C)N(C)C[C@@H]1C	/	/	/	/	/	3.3
COc1cccc(NC(=O)C(Cc2ccccc2)n2cccc2)c1 (centres undefined)	7.6	-0.3	1.6	-0.2	3.2	/
CC(C)NC(=O)N(C)C[C@@H]1Oc2cc(C#CCN(C)C)ccc2S(=O)(=O)N([C@@H](C)CO)C[C@H]1C	/	/	/	/	/	0.3
O=Nc1c2cc3ccccc3[nH]c-2c2ccccc12	/	74.0*	18.3	3.5	/	-0.6
CCCCNC(=O)c1onc(CSc2cccc(Cl)c2)c1C(=O)O	-76.4	2.1	-2.9	0.6	-68.5*	-3.8
O=C(c1ccco1)n1nc(-c2ccco2)nc1SCc1ccccc1	-51.9	22.1	36.7	1.4	-36.0	44.9*
COc1ccc(-c2ccc3c(c2)O[C@@H](CN(C)Cc2ccccc2C(=O)O)[C@@H](C)CN([C@H](C)CO)S3(=O)=O)cc1	/	/	/	/	/	1.1
C[C@H]1CN([C@@H](C)CO)C(=O)c2cccc(NC(=O)C3CCCCC3)c2O[C@H]1CN(C)C(=O)Nc1ccc(C(F)(F)F)cc1	/	/	/	/	/	1.9
Cc1ccc(NC(=O)Nc2cccs2)nc1	2.1	22.2	55.3	6.0	2.8	/
Cc1noc(C)c1NC(=O)Nc1ccc2c(c1)C(=O)N([C@H](C)CO)C[C@@H](C)[C@@H](CN(C)CC1CCCCC1)OCCCC[C@H](C)O2	/	/	/	/	/	-5.8
Cc1cccc(/C=C/c2ccccc2)n1	/	46.4*	/	1.3	/	51.3*
CCN(CC)C(=O)c1cc(-c2ccc3c(c2)OCO3)on1	18.7	17.1	103.5*	3.3	4.2	37.3
C[C@@H]1CN([C@H](C)CO)C(=O)c2cc(NC(=O)Nc3ccc(C(F)(F)F)cc3)ccc2O[C@@H](C)CCCCO[C@@H]1CN(C)C(=O)Nc1cccc2ccccc12	/	/	/	/	/	4.2
CC(C)c1nnc(NC(=O)C2CCN(C(=O)c3ccco3)CC2)s1	-70.8	-0.1	-2.9	-3.1	-64.0*	1.8
Cc1c(C(=O)/C=C/N(C)C)nnn1-c1ccc(Cl)c(Cl)c1	-7.8	47.7*	/	-5.4	-7.8	/
O=C(Cn1cccc1C(=O)c1ccccc1)NCc1ccccc1Cl	25.8	12.9	41.2	4.3	11.4	55.7*
C/C=C/c1ccc([C@H]2[C@@H](CO)N(C(=O)CC)[C@H]2CNC(=O)c2ccncc2)cc1	/	/	/	/	/	-1.1
O=C(NCCC1=CCCCC1)c1cnc2n(c1=O)CCS2	31.9	13.0	-0.1	6.5	9.3	46.3*
CO[C@H]1CN(C)C(=O)c2cc(NC(=O)C3CC3)ccc2OC[C@@H](C)N(C(C)=O)C[C@H]1C	/	/	/	/	/	3.7
CC(=O)NCc1ccc(-c2nc3ccccc3s2)cc1	25.8	14.1	-1.3	2.8	9.1	-12.6
CNC(=O)C[C@@H]1CC[C@H]2[C@@H](COc3ccc(NC(=O)c4cccs4)cc3C(=O)N2C)O1	/	/	/	/	/	-4.3
COc1ccc(-c2nnc(N(C)C(=O)c3cccnc3)s2)cc1	7.1	41.0*	35.8	4.8	3.0	36.5
